pPAFAH inh – inhibitors of human plasma PAF acetylhydrolase (pPAFAH) | Q13093 | inhibition, % at 3.39 µM | actives 1.5% (n = 330,000) | recombinant pPAFAH, FP-rhodamine probe fluorescence polarization;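 active = inhibition above the mean inhibition across the screen plus 3 SD, cut at about 25% in these data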;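 also: inhibitors block binding of the rhodamine activity-based probe so polarization drops; 0% = enzyme with DMSO and 100% = wells lacking pPAFAH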
PAFAH1B3 inh – blocks human PAF acetylhydrolase 1B catalytic subunit 3. Q15102. recombinant PAFAH1B3, FP-rhodamine probe, fluorescence polarization. inhibition, % at 3.39 µM. actives 0.28% (n = 340,000). AID 492972;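 active = inhibition above the screen-wide average of all tested compounds plus 3 SD, cut at about 25% in these data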;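 also: 0% = enzyme with DMSO only and 100% = wells lacking PAFAH1B3 protein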
Target sequence (Q15102 whole entry, looked up): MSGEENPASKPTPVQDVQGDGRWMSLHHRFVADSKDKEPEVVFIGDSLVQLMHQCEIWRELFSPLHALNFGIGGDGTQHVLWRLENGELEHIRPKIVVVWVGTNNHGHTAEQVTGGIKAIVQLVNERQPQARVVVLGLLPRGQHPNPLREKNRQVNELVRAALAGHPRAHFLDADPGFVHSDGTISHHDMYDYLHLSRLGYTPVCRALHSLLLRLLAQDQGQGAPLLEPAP
PAFAH1B2 FP inh – blocks human PAF acetylhydrolase 1b catalytic subunit 2. P68402. recombinant PAFAH1B2, FP-rhodamine activity probe, fluorescence polarization. inhibition, % at 3.39 µM. actives 1.2% (n = 340,000);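 active = inhibition above the mean of all tested compounds plus 3 SD, cut at about 24% in these data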;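 also: 0% = enzyme with DMSO and 100% = wells lacking PAFAH1B2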
PME-1 primary – blocks human protein phosphatase methylesterase 1; Q9Y570; recombinant PME-1, FP-Rh probe fluorescence polarization; inhibition, % at 5.9 µM; actives 0.53% (n = 320,000); AID 2130;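 active = inhibition above the campaign mean of all compounds plus 3 SD, cut at about 26% in these data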;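 also: competitive labeling of PME-1 active site by serine hydrolase directed probe; 0% = PME-1 with DMSO and 100% = wells lacking PME-1 enzyme; inhibitors block probe labeling so polarization falls and inhibition rises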
Target sequence (Q9Y570 whole entry, looked up): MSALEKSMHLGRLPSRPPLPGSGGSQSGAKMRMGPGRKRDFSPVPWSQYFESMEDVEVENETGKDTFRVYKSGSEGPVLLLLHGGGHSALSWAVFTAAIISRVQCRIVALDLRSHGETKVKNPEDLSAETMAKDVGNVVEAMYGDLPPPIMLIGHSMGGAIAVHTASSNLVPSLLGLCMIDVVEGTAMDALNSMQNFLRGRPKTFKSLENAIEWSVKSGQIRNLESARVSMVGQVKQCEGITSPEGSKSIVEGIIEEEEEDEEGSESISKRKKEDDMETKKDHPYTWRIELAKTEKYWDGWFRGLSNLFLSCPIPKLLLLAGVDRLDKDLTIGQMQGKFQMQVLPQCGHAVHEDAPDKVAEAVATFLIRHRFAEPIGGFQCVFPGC
PAFAH2 inh – PAFAH2 (human) inhibition; Q99487; recombinant PAFAH2, FP-rhodamine activity probe, fluorescence polarization; inhibition, % at 3.39 µM; actives 0.99% (n = 340,000); AID 492956;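 active = inhibition above the mean over all tested compounds plus 3 SD, cut at about 30% in these data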;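 also: inhibitors block probe labeling of enzyme so polarization drops; 0% = enzyme with DMSO and 100% = wells lacking PAFAH2 protein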
Fam108B inh – counter-screen for RBBP9 inhibitors: inhibitors of mouse Fam108B. inhibition, % at 9.51 µM. recombinant Fam108B, FP-Rh probe fluorescence polarization. actives 0.33% (n = 300,000);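 active = inhibition above the screen mean inhibition plus 3 SD, computed separately per campaign, cut at about 18% in these data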;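 also: inhibitors lower polarization as less probe binds the enzyme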
Fam108b confirm – Fam108b (mouse) hydrolase inhibition, confirmation assay. recombinant Fam108b, FP-Rh probe fluorescence polarization. inhibition, % at 9.51 µM. shares compounds with Fam108B inh. actives 44% (n = 930);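 active = inhibition above a limit from the primary screen, the mean over all compounds plus 3 SD, cut at about 19% in these data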;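 also: 0% = median of active Fam108b wells and 100% = catalytically dead S170A mutant; inhibitors free the probe so polarization falls as inhibition rises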
Fam108b ABPP HTS – inhibits mouse Fam108b in gel-based ABPP. actives 44% (n = 260). recombinant Fam108b, fluorophosphonate probe. inhibition, % at 20 µM. shares compounds with Fam108B inh; in the data active = inhibition above about 40%
pPAFAH FP conf – pPAFAH (human) inhibition, confirmed; shares compounds with pPAFAH inh; recombinant pPAFAH, FP-Rh probe fluorescence polarization; inhibition, % at 3.39 µM; actives 72% (n = 2,300); AID 463230;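 active = mean inhibition of the triplicate above the hit cutoff set for the earlier primary screen, cut at about 25% in these data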;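 also: 0% = enzyme with DMSO and 100% = wells lacking pPAFAH enzyme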
The depositor's hits bear a star; ! = a repeat was not active. In the library only some 2.9% were active in any assay of this set; here they are far more common.

O=C(N/N=C/c1c(O)n(Cc2ccccc2)c(=O)[nH]c1=O)c1ccccc1O was read as pPAFAH inh 23, PAFAH1B3 inh 33*, PAFAH1B2 FP inh 34*, PME-1 primary 1, PAFAH2 inh 47*, Fam108B inh 21*, Fam108b confirm 42* and Fam108b ABPP HTS 0.
For CC(=O)c1ccc2c(c1)C1C(Cl)C(Sc3ccccc3[N+](=O)[O-])CC1C(C(=O)O)N2 (configuration not stated) the results were pPAFAH inh 54*, PAFAH1B3 inh 31*, PAFAH1B2 FP inh 8, PME-1 primary 31*, PAFAH2 inh 42*, Fam108B inh 56*, Fam108b confirm 5 and pPAFAH FP conf 27*.
Screening CCc1nn(CC(=O)N2CCC3(CC2)OCCO3)c(=O)c2cccn12 returned pPAFAH inh 1, PAFAH1B3 inh -2, PAFAH1B2 FP inh -2, PME-1 primary 1, PAFAH2 inh 6 and Fam108B inh -5.
For Cc1ccc(-n2c(C)nc3cc(Cl)ccc3c2=O)nc1 the results were pPAFAH inh -1, PAFAH1B3 inh 8, PAFAH1B2 FP inh 1, PME-1 primary 1, PAFAH2 inh 3 and Fam108B inh 0.
For CC(C)(C)C(=O)NC1CCSC1=O (configuration not stated) the results were pPAFAH inh -2, PME-1 primary -2 and Fam108B inh 3.
For NC(Cc1cc(O)c(O)cc1O)C(=O)O (configuration not stated) the results were pPAFAH inh 84*, PME-1 primary 38*, Fam108B inh 80*, Fam108b confirm 101* and Fam108b ABPP HTS 50*.
For CCc1cc(=O)oc2cc(OCC(=O)N3C[C@H]4C[C@@H](C3)c3cccc(=O)n3C4)ccc12 the results were pPAFAH inh -2, PAFAH1B3 inh 11, PAFAH1B2 FP inh 4, PME-1 primary -2, PAFAH2 inh -1 and Fam108B inh -1.
Screening Cn1cccc1/C=C1\C(=O)NC(=O)N(CCC2=CCCCC2)C1=O returned PAFAH1B3 inh 1, PAFAH1B2 FP inh 4 and PAFAH2 inh 26.
`CC(C)[C@@]1(NC(=O)[C@@H]2C[C@@H]3c4cccc5[nH]cc(c45)C[C@H]3N(C)C2)O[C@@]2(O)[C@@H]3CCCN3C(=O)[C@H](Cc3ccccc3)N2C1=O` gave pPAFAH inh 3, PAFAH1B3 inh 8, PAFAH1B2 FP inh 3, PME-1 primary 0, PAFAH2 inh -2 and Fam108B inh 1.
`CCOC(=O)c1c(N)n(Cc2ccco2)c2nc3ccccc3nc12` gave pPAFAH inh 9, PAFAH1B3 inh 4, PAFAH1B2 FP inh 4, PME-1 primary 0, PAFAH2 inh -2 and Fam108B inh 3.
For CCCCn1c(C)c(C(=O)O)c2cc(OC)c3ccccc3c21 the results were pPAFAH inh 6, PAFAH1B3 inh 10, PAFAH1B2 FP inh 8, PME-1 primary 6, PAFAH2 inh 1 and Fam108B inh 2.
CN(C)[C@@H]1C(=O)C(C(N)=O)=C(O)[C@@]2(O)C(=O)C3=C(O)c4c(O)cccc4[C@@](C)(O)[C@H]3[C@H](O)[C@@H]12 was read as pPAFAH inh 82*, PAFAH1B3 inh 57*, PAFAH1B2 FP inh 35*, PME-1 primary -6, PAFAH2 inh 64*, Fam108B inh 59*, Fam108b confirm 67*!, Fam108b ABPP HTS 0 and pPAFAH FP conf 75*.
`O=P(O)(Oc1ccccc1)c1ccccc1` gave PAFAH1B3 inh 3, PAFAH1B2 FP inh 9 and PAFAH2 inh 6.
O=c1[nH]c(=S)n(Cc2ccc(F)cc2)c(O)c1C=NCC1CCCO1 (configuration not stated) was read as pPAFAH inh 1, PAFAH1B3 inh 1, PAFAH1B2 FP inh 34*, PME-1 primary -4, PAFAH2 inh 3 and Fam108B inh -2.
CC(C)C[C@H]1C(=O)N2CCCC2[C@]2(O)O[C@](NC(=O)[C@@H]3C=C4c5cccc6[nH]cc(c56)CC4N(C)C3)(C(C)C)C(=O)N12 (some centres not stated) was read as pPAFAH inh 17, PAFAH1B3 inh 39*, PAFAH1B2 FP inh 15, PME-1 primary 12, PAFAH2 inh -8, Fam108B inh 19* and Fam108b confirm 17.
COc1ccc(NC(=S)NC(NC(=O)CF)C(Cl)(Cl)Cl)c([N+](=O)[O-])c1 (configuration not stated) was read as pPAFAH inh 6, PAFAH1B3 inh 9, PAFAH1B2 FP inh 6, PME-1 primary 2, PAFAH2 inh 5 and Fam108B inh 1.
Screening CCCCn1c(NC(=O)c2ccco2)c(C(=O)OCC)c2nc3ccccc3nc21 returned pPAFAH inh 2, PAFAH1B3 inh 54*, PAFAH1B2 FP inh 25*, PME-1 primary 19, PAFAH2 inh 17, Fam108B inh 49*, Fam108b confirm 49* and Fam108b ABPP HTS 35.
For Nc1c(C(=O)NCCCc2ccccc2)c2nc3ccccc3nc2n1Cc1cccs1 the results were pPAFAH inh -1, PAFAH1B3 inh -1, PAFAH1B2 FP inh -1, PME-1 primary 2, PAFAH2 inh -14, Fam108B inh 34* and Fam108b confirm 21*.
For O=C(COc1ccc(Cl)cc1)NCCc1cnc[nH]1 the results were PAFAH1B3 inh 5, PAFAH1B2 FP inh 6 and PAFAH2 inh -7.
O=c1[nH]c2ccccc2n1CCCN1CCC(n2c(=O)[nH]c3cc(Cl)ccc32)CC1 was read as pPAFAH inh 5, PAFAH1B3 inh 10, PAFAH1B2 FP inh 3, PME-1 primary -1, PAFAH2 inh -1, Fam108B inh 19* and Fam108b confirm -4.
Screening CCOCC1(CCc2ccccc2)C(=O)NC(=S)NC1=O returned PAFAH1B3 inh 2, PAFAH1B2 FP inh 4 and PAFAH2 inh -3.
For CC(=O)Nc1ccc(C(c2c(O)c3ccccc3oc2=O)c2c(C)n(C)n(-c3ccccc3)c2=O)cc1 (configuration not stated) the results were pPAFAH inh 1, PAFAH1B3 inh -1, PAFAH1B2 FP inh 0, PME-1 primary -5, PAFAH2 inh -3 and Fam108B inh -1.
`CC1CCCN(c2ccc(C(=O)N3CCC4(CC3)OCCO4)cc2[N+](=O)[O-])C1` (configuration not stated) gave pPAFAH inh 45*, PAFAH1B3 inh 7, PAFAH1B2 FP inh 2, PME-1 primary -2, PAFAH2 inh -1, Fam108B inh 6 and pPAFAH FP conf 59*.

Bioassay records as filed in PubChem BioAssay.
